# Experimental data as given in ChEMBL document CHEMBL3988442, “University of Dundee, Small-Polar-MMV Screening Library” (2021).
# The campaign covered roughly 69,000 compounds. About 1,000 (1.4%) showed an effect of 50% or more. This is one part of a sample in which strong results are shown more often than they occur.
# System: Leishmania donovani
# Assay: Leishmania intramacrophage assay
# Format: functional, organism-based
# Parameters: scale not given: in the data most compounds retested in dose-response had high values
smiles,measurement,setting,value
CS(=O)(=O)c1ccc(CNC(=O)N2CCC(c3ccccc3)CC2)cc1,Percent Effect,"30 µM, 30.03 µM",-1.511%
Cn1cc(CN2C[C@@H]3CN(C(=O)c4cccn4C)CCO[C@@H]3C2)cn1,Percent Effect,"30.3 µM, […]",58.31%
Cn1cccc1C(=O)N1CCO[C@@H]2CN(Cc3ccco3)C[C@@H]2C1,Percent Effect,"30.3 µM, […]",19.73%
Cc1cc(CN2C[C@@H]3CN(C(=O)c4cccn4C)CCO[C@@H]3C2)no1.O=C(O)C(F)(F)F,Percent Effect,"30.3 µM, […]",11.08%
COCC1CN(CC2CC2)Cc2nn(CC3CC3)cc21.O=C(O)C(F)(F)F (centres undefined),Percent Effect,"30.3 µM, […]",8.658%
O=C1OCCN1CCOc1nc(-c2ccccc2Cl)no1,Percent Effect,"30 µM, 30.03 µM",4.618%
CC(C(=O)Nc1ccc(Cl)cn1)n1ccc(C(F)(F)F)n1 (centres undefined),Percent Effect,"30.3 µM, […]",46.39%
Cc1cnc(NC(=O)C(C)n2ccc(C(F)(F)F)n2)s1 (centres undefined),Percent Effect,"30.3 µM, […]",59.23%
Cc1ccc(NC(=O)C(C)n2ccc(C(F)(F)F)n2)nc1 (centres undefined),Percent Effect,"30.3 µM, […]",38.05%
Cc1cc(C(=O)N2CCCCC2C)ccc1NC(=O)N1CCOCC1 (centres undefined),Percent Effect,30 µM,22%
O=C(O)C(F)(F)F.c1cnc(N2Cc3nccn3CC(COc3cccnc3)C2)nc1 (centres undefined),Percent Effect,"30.3 µM, […]",5.012%
CN(C)c1ncc(-c2cncn2CCc2ccc3c(c2)OCCO3)cn1.Cl,Percent Effect,"30.3 µM, […]",20.21%
Cc1cccc(C2(C(=O)NCCCn3cccn3)CC2)c1,Percent Effect,"30 µM, 30.03 µM",17.4%
Cc1ccc(C)c(C(=O)N2CCOC(CCN(C)C)C2)c1 (centres undefined),Percent Effect,"30.3 µM, […]",10.51%
Cc1ccc(C(C(=O)NCCN2CCC(CO)CC2)N(C)C)cc1 (centres undefined),Percent Effect,"30.3 µM, […]",25.71%
CCN(CC)CCCNCC1CCOC(C)(C)C1 (centres undefined),Percent Effect,"30.3 µM, […]",15.48%
Cc1ccc(C(CCNCCN(C)C)C2CCOC(C)(C)C2)cc1.O=C(O)C(=O)O (centres undefined),Percent Effect,"30.3 µM, […]",99.98%
Cc1ccc(C(CCNCCCN(C)C)C2CCOC(C)(C)C2)cc1.O=C(O)C(=O)O (centres undefined),Percent Effect,"30.3 µM, […]",85.22%
COCCn1ccc2cc(C(=O)NC3CCOC(C)(C)C3)ccc21 (centres undefined),Percent Effect,"30.3 µM, […]",4.385%
CCc1noc(C(C)N2CCC(C)CC2)n1 (centres undefined),Percent Effect,30 µM,28.8%
Cn1nc(COc2cccnc2)c2c1CCN(c1cnccn1)C2.O=CO.O=CO,Percent Effect,"30 µM, 30.03 µM",-2.364%
CCCn1nc(C)c(C(=O)N(C)[C@@H]2CC[C@@H](OC)[C@@H]2O)c1C,Percent Effect,"30.3 µM, […]",19.04%
CC(C(=O)Nc1ccc(N2CCCC2)nc1)n1cccn1 (centres undefined),Percent Effect,30 µM,19.04%
Cc1noc(C)c1CCCNC(=O)C1CCN(C(C)C)CC1,Percent Effect,"30.3 µM, […]",24.48%
Cc1nc2cc(CNC(=O)C3CC(=O)N(C4CCCC4)C3)ccc2n1C (centres undefined),Percent Effect,"30.3 µM, […]",2.689%
Cc1nc2cc(CNC(=O)C3CC(=O)N(CCN(C)C)C3)ccc2n1C (centres undefined),Percent Effect,"30.3 µM, […]",7.725%
CCN1CC(C(=O)NCc2ccc3c(c2)nc(C)n3C)CCC1=O (centres undefined),Percent Effect,"30.3 µM, […]",73.45%
CC(C)c1cc(C(=O)O)nc2[nH]c(=O)[nH]c(=O)c12,Percent Effect,"30.3 µM, […]",-5.63%
CCCc1nc(CN2CCCN(Cc3nccn3C)CC2)no1,Percent Effect,30 µM,36.47%
O=C(c1cc[nH]n1)N1CCc2ccc(S(=O)(=O)N3CCOCC3)cc2C1,Percent Effect,"30.3 µM, […]",52.38%
O=C(c1ccc[nH]1)N1CCc2cc(S(=O)(=O)N3CCOCC3)ccc2C1,Percent Effect,"30.3 µM, […]",17.1%
O=C(c1ccc[nH]1)N1CCc2ccc(S(=O)(=O)N3CCOCC3)cc2C1,Percent Effect,"30.3 µM, […]",-1.46%
CN(CC1CCCO1)c1nc(-c2cccnc2)nc2c1CCNCC2 (centres undefined),Percent Effect,"30.3 µM, […]",34.58%
c1cncc(-c2nc3c(c(NCC4(c5ccncc5)CC4)n2)CCC3)c1,Percent Effect,"30.3 µM, […]",33.94%
CC(O)CNc1nc(-c2cccnc2)nc2c1CCC2 (centres undefined),Percent Effect,"30.3 µM, […]",13.01%
Cl.NC1CCc2nc(-c3cccnc3)nc(Nc3ccc(F)cc3)c2C1 (centres undefined),Percent Effect,"30.3 µM, […]",94.83%
CCc1noc(CNc2nc(-c3cccnc3)nc3c2CCNCC3)n1,Percent Effect,"30.3 µM, […]",27.11%
CNS(=O)(=O)CC(=O)NC(C)Cc1ccc(-c2ccccc2)cc1 (centres undefined),Percent Effect,"30.3 µM, […]",32.54%
CN(CCN(C)S(=O)(=O)CC1CCOCC1)c1ccccc1,Percent Effect,"30.3 µM, […]",4.21%
Fc1ccccc1NCc1nc2n(n1)CCCCC2,Percent Effect,"30.3 µM, […]",-12.91%
O=C(Nc1ccccc1)C1=CC2(CCNCC2)c2ccccc21,Percent Effect,"30 µM, 30.03 µM",52.55%
CC(=O)N1CCC2(C=C(C(=O)NC3CC3)c3ccccc32)CC1,Percent Effect,"30.3 µM, […]",1.849%
O=C(C1=CC2(CCNCC2)c2ccccc21)N1CCCC1,Percent Effect,"30 µM, 30.03 µM",-18.75%
Cc1nn(CCn2ccnc2-c2cc3n(n2)CCCNC3)c(C)c1Cl,Percent Effect,"30 µM, 30.03 µM",27.54%
COc1ccc(CN2CCCCCC2c2cccs2)c(OC)c1 (centres undefined),Percent Effect,"30.3 µM, […]",16.39%
Cc1nc(C2CCCN(C(=O)c3cc(-c4ccccc4)[nH]n3)C2)no1 (centres undefined),Percent Effect,"30.3 µM, […]",9.064%
CC(C)CCN1CC2(CCN(C(=O)C3(C)CCCCO3)CC2)OC1=O (centres undefined),Percent Effect,"30.3 µM, […]",6.725%
COc1ccc(C2=Nn3c(CCCN)nnc3-c3ccccc3C2)cc1,Percent Effect,"30.3 µM, […]",30.64%
COc1ccc(C2=Nn3c(CN)nnc3-c3ccccc3C2)cc1,Percent Effect,"30.3 µM, […]",36.2%
COc1ccc(C2=Nn3c(CCN)nnc3-c3ccccc3C2)cc1,Percent Effect,"30.3 µM, […]",89.23%
CC(=O)N1CCc2c(nc(N(C)C)nc2NCCCn2ccnc2)C1,Percent Effect,"30.3 µM, […]",-10.69%
CN(C)CCN1C[C@@H]2CN(C(=O)C3CCOC3)C[C@@H]2C1=O.O=C(O)C(F)(F)F (some centres undefined),Percent Effect,"30.3 µM, […]",-26.31%
Cc1cc(C(=O)N2CCC3(CCC(=O)N(CC(N)=O)C3)CC2)ccc1O,Percent Effect,"30.3 µM, […]",11.98%
Cc1ccc(S(N)(=O)=O)cc1C(=O)NC1CCCC1,Percent Effect,"30.3 µM, […]",54.24%
Cc1ccc(S(N)(=O)=O)cc1C(=O)NC1CCCN(C)C1 (centres undefined),Percent Effect,"30.3 µM, […]",17.05%
CC(=O)N1CCC(NC(=O)c2cc(S(N)(=O)=O)ccc2C)CC1,Percent Effect,"30.3 µM, […]",-1.924%
CNC(=O)CN(C)C(=O)c1cc(Cl)c(Cl)n1C,Percent Effect,"30.3 µM, […]",1.638%
NC(=O)N1CCC(C(=O)NC2CCc3nccn3C2)CC1 (centres undefined),Percent Effect,"30.3 µM, […]",-91.03%
C=Cc1cccc(CN2CCCn3nc(CNS(C)(=O)=O)cc3C2)c1,Percent Effect,"30.3 µM, […]",8.14%
Fc1cnc(N2C[C@@H](OCC3CCOCC3)[C@H]3OCCC[C@H]32)nc1.O=C(O)C(F)(F)F,Percent Effect,"30.3 µM, […]",63.79%
O=C(O)C(F)(F)F.c1cnc(N2CCO[C@H]3[C@H](OCC4CCOCC4)CC[C@@H]32)nc1,Percent Effect,"30.3 µM, […]",26.14%
Fc1cnc(N2CCO[C@H]3[C@H](OCC4CCOCC4)CC[C@@H]32)nc1.O=C(O)C(F)(F)F,Percent Effect,"30.3 µM, […]",42.92%
O=S(=O)(Cc1ccccc1CN1CC[C@H](CO)[C@H](O)C1)c1ccccc1,Percent Effect,"30.3 µM, […]",22.14%
NC1CCCCN(Cc2ccccc2CS(=O)(=O)c2ccccc2)C1 (centres undefined),Percent Effect,"30.3 µM, […]",64.11%
N[C@@H]1CCN(Cc2ccccc2CS(=O)(=O)c2ccccc2)C[C@H]1O,Percent Effect,"30.3 µM, […]",11.27%
Cc1cnn(C2CN(Cc3nc(-c4ccccn4)no3)C2)c1,Percent Effect,30 µM,-31.22%
O=S(=O)(c1ccccc1)N1CCCN(CCCn2ccnc2)CC1,Percent Effect,"30 µM, 30.03 µM",52.87%
O=S(=O)(c1ccccc1)N1CCN(CCn2ccnc2)CC1,Percent Effect,"30 µM, 30.03 µM",0.5728%
Cc1ccc(S(=O)(=O)N2CCN(CCCn3ccnc3)CC2)cc1,Percent Effect,"30.3 µM, […]",3.879%
CCc1cc(=O)[nH]c2nnc(SCC(=O)NC(C)C)n12,Percent Effect,"30.3 µM, […]",-15.02%
COc1ccc(C(=O)N2CC[C@@]3(O)CCCC[C@H]3C2)cc1OC,Percent Effect,"30.3 µM, […]",15.68%
Cc1ccc2cc(C3(O)CCN(C(=O)CSC(C)C)CC3)ccc2n1,Percent Effect,"30.3 µM, […]",27.25%
Cc1nc(C2CCCNC2)nc2c1CCCN2Cc1ccccn1.Cl.Cl (centres undefined),Percent Effect,"30.3 µM, […]",30.18%
CNc1cc(-c2cccc(CN)c2)c2cc[nH]c2n1,Percent Effect,"30.3 µM, […]",52.08%
CNc1cc(-c2ccccc2CN)c2cc[nH]c2n1,Percent Effect,"30.3 µM, […]",31.34%
CNc1cc(-c2ccc(COCCN)cc2)c2cc[nH]c2n1,Percent Effect,"30.3 µM, […]",-14.52%
C=C(C)CN1CCC(C(=O)c2cc(F)ccc2F)CC1,Percent Effect,30 µM,41.7%
Cc1cccc2c1nc(CCO)n2-c1ccc(C(=O)N2CCOCC2)o1,Percent Effect,"30.3 µM, […]",26.23%
COc1ccc(C2OC(COc3ccc(C)cc3)=NN2C(C)=O)cc1 (centres undefined),Percent Effect,"30.3 µM, […]",8.051%
CC(=O)N1N=C(COc2ccc(C)cc2)OC1c1ccc(N(C)C)cc1 (centres undefined),Percent Effect,"30.3 µM, […]",54.92%
COCCNc1nc(N2CCOCC2)nc2nccnc12,Percent Effect,"30.3 µM, […]",21.04%
CC(C)=CCN1CCN(C(=O)C2CC2)CC1,Percent Effect,"30.3 µM, […]",-4.864%
COc1ccccc1CC(NC(=O)N1CCC[C@@H]1CO)C(C)C (some centres undefined),Percent Effect,"30.3 µM, […]",9.914%
CN(C)C(=O)CCNC(=O)Nc1sc2ccccc2c1Cl,Percent Effect,"30.3 µM, […]",-8.505%
CS(=O)(=O)CCNC(=O)Nc1sc2ccccc2c1Cl,Percent Effect,"30.3 µM, […]",-48.56%
CN(C)CC(C)(O)CNC(=O)Nc1sc2ccccc2c1Cl (centres undefined),Percent Effect,"30.3 µM, […]",53.76%
CN(CC(=O)NC(Cc1ccsc1)c1cccnc1)Cc1cccnc1.Cl (centres undefined),Percent Effect,"30.3 µM, […]",2.46%
O=c1[nH]c2c(c(=O)n1C1CCCCC1)CCC2Nc1ccccc1Cl (centres undefined),Percent Effect,"30 µM, 30.03 µM",19.4%
CC(CNC(=O)c1cccc(-n2cccn2)n1)Cn1ccnc1 (centres undefined),Percent Effect,"30.3 µM, […]",11.75%
COCC(=O)NC[C@H]1CC[C@H](c2ccnc3ncnn32)CC1,Percent Effect,"30.3 µM, […]",23.66%
O=C(NC[C@H]1CC[C@H](c2ccnc3ncnn32)CC1)C1CC1,Percent Effect,"30.3 µM, […]",16.97%
O=C(NC[C@H]1CC[C@H](c2ccnc3ncnn32)CC1)c1ccccn1,Percent Effect,"30.3 µM, […]",56.14%
COc1ccc(OCc2noc(CN(C)C3CCS(=O)(=O)C3)n2)cc1 (centres undefined),Percent Effect,"30.3 µM, […]",17.47%
O=C(CC1=CCCCC1)Nc1ccc(CN2C(=O)CCC2=O)cc1,Percent Effect,"30.3 µM, […]",-19.22%
C[C@@H]1CN(C2CCN(c3ccccc3F)CC2)C[C@]1(C)O,Percent Effect,"30.3 µM, […]",31.62%
C[C@@H]1CN(C2CCN(c3ccccc3F)CC2)CC[C@]1(C)O,Percent Effect,"30.3 µM, […]",62.06%
CC(=O)N[C@@H]1CN(C2CCN(c3ccccc3F)CC2)C[C@H]1C(C)C,Percent Effect,"30.3 µM, […]",-2.556%
CCC(O)CN1CCN(C(=O)c2cccn2Cc2ccccc2)CC1 (centres undefined),Percent Effect,"30 µM, 30.03 µM",13.25%
Cn1cc(C(=O)N[C@H]2CN(Cc3nccs3)[C@@H]3CCCO[C@H]23)cn1.O=C(O)C(F)(F)F,Percent Effect,"30.3 µM, […]",15.38%
